# Measured values as given in PubChem BioAssay.
# Calls of active or inactive are those of the source.
# Experiments:
# [1] = system: Plasmodium falciparum Sir2 (PF13_0152, Sir2A); experiment: pfSir2 binders on small-molecule microarrays, primary screen, biochemical, small-molecule microarray, 635 nm fluorescence (AID 1098); conditions: small-molecule microarray binding, fluorescence 635 nm; higher = more signal;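 also: score merges spot fluorescence intensity with its signal-to-noise ratio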
# [2] = small-molecule microarray binders of probe aDKK1, primary screen, biochemical, biotinylated probe, 635/667 nm fluorescence (AID 1099); conditions: higher = more signal;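 also: score merges 667nm spot fluorescence with signal to noise across triplicate slides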
# [3] = small-molecule microarray binders of probe aCHRDL2, primary screen, biochemical, biotinylated probe, 635/667 nm fluorescence (AID 1100); conditions: higher = more signal
# [4] = splicing luciferase reporter signal modulators, primary screen, spliceosome inhibition project, cell-based, HEK293, splice +/- reporter (AID 1101); conditions: luminescence, 24 h, higher = more signal, called active from +8 up or from −8 down;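 also: HEK293 cells carrying a splicing-competent luciferase reporter gene; test concentration not given here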
# [5] = biological target: Fibroblast growth factor 10 (Homo sapiens) (UniProt O15520); experiment: FGF10 binders on small-molecule microarrays, primary screen, biochemical, small-molecule microarray, 635 nm fluorescence (AID 1102); conditions: FGF10 binding, fluorescence 635 nm, higher = more signal
# [6] = system: glycogen synthase kinase-3 (GSK3A per assay name; protocol says GSK3B); experiment: GSK3 binders on small-molecule microarrays, primary screen, biochemical, small-molecule microarray, 635 nm fluorescence, GSK3A (AID 1103); conditions: small-molecule microarray binding, fluorescence 635 nm; higher = more signal; also: the record names both GSK3A and GSK3B
# [7] = biological target: Epidermal growth factor receptor (Homo sapiens) (UniProt P00533); experiment: EGFR binders on small-molecule microarrays, primary screen, biochemical, small-molecule microarray, 635 nm fluorescence (AID 1104); conditions: EGFR binding, higher = more signal;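 also: score merges 667 nm emission intensity with spot signal to noise over triplicate slides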
# [8] = biological target: Follistatin-related protein 3 (Homo sapiens) (UniProt O95633); experiment: FSTL3 binders on small-molecule microarrays, primary screen, biochemical, small-molecule microarray, 635 nm fluorescence (AID 1105); conditions: FSTL3 binding, higher = more signal;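 also: score merges emission near 667 nm and signal to noise per printed spot across three slides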
# [9] = biological target: Dickkopf-related protein 1 (Homo sapiens) (UniProt O94907); experiment: DKK1 binders on small-molecule microarrays, primary screen, biochemical, small-molecule microarray, 635 nm fluorescence scan (AID 1106); conditions: DKK1 binding, higher = more signal;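 also: score merges emission near 667 nm with signal to noise over three replicate slides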
# [10] = system: Inhibin beta A chain (activin A); experiment: INHBA (activin A) binders on microarrays, primary screen, biochemical, small-molecule microarray, 635 nm fluorescence scan (AID 1107); conditions: small-molecule microarray binding, higher = more signal;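 also: mouse activin A protein probed at 4.33 µg/mL on printed slides; score merges bound-protein fluorescence near 667 nm with spot signal-to-noise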
# [11] = system: Human papillomavirus type 1a protein E7 (residues 44-93); experiment: HPV1a E7 fragment binders on microarrays, primary screen, biochemical, small-molecule microarray, residues 44-93, 635 nm fluorescence (AID 1108); conditions: small-molecule microarray binding, fluorescence 635 nm; higher = more signal;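 also: E7 fragment applied at 1 µg/mL in TBST for 1 h at 4 C; score combines spot fluorescence with its signal to noise ratio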
# [12] = modulators of HCV replicon luciferase signal, primary screen, HCV replication inhibitor project, Huh7 cells, luciferase reporter (AID 1109); conditions: 48 h, higher = more signal;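 also: huh7 hepatoma cells harbouring a luciferase neomycin HCV replicon reporter; luciferase luminescence as measure of HCV replicon replication; test concentration not given here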
# [13] = biological target: Left-right determination factor 2 (Homo sapiens) (UniProt O00292); experiment: LEFTY2 binders on small-molecule microarrays, primary screen, biochemical, small-molecule microarray, 635 nm fluorescence scan (AID 1110); conditions: LEFTY2 binding, higher = more signal
# [14] = biological target: Calmodulin-1 (Homo sapiens) (UniProt P0DP23); experiment: CALM1 binders on microarrays, EGTA buffer, profiling panel, biochemical, small-molecule microarray, Cy5-labelled CALM1 (AID 1111); conditions: Cy5-CALM1 binding fluorescence, higher = more signal;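 also: labelled calmodulin applied in Tris saline Tween buffer holding calcium plus EGTA and DTT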
# [15] = biological target: Calmodulin-1 (Homo sapiens) (UniProt P0DP23); experiment: calcium-bound CALM1 binders on microarrays, profiling panel, artefact control for SMM control-protein annotation, biochemical, small-molecule microarray, Cy5-labelled CALM1, plus calcium (AID 1112); conditions: Cy5-CALM1 binding fluorescence, higher = more signal;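 also: score merges spot fluorescence with signal to noise from triplicate slides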
# [16] = small-molecule microarray binders of probe aWnt5a, primary screen, biochemical, biotinylated probe, 635/667 nm fluorescence (AID 1113); conditions: higher = more signal;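 also: score merges 667 nm fluorescence intensity with signal-to-noise per printed feature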
# [17] = small-molecule microarray binders of probe aShh, primary screen, biochemical, biotinylated probe, 635/667 nm fluorescence (AID 1114); conditions: higher = more signal;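 also: probe is biotin-labelled aShh protein from a stem cell growth factor screen; measures binding of labelled protein to compounds printed on the slide; score merges feature fluorescence at 667 nm with signal-to-noise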
# [18] = small-molecule microarray binders of probe aNog, primary screen, biochemical, biotinylated probe, 635/667 nm fluorescence (AID 1115); conditions: higher = more signal;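 also: probe is biotinylated aNog protein used at 0.15 µg/mL for 1 h at 4 C; z-score combines 667 nm fluorescence of each spot with its signal to noise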
# [19] = biological target: Torsin-1A-interacting protein 1 (Homo sapiens) (UniProt Q5JTV8); experiment: LAP1 binders from COS7 cell lysate, primary screen, small-molecule microarray, 635/667 nm fluorescence (AID 1116); conditions: COS7-hLAP1 lysate binding, 635 nm fluorescence, higher = more signal
# [20] = biological target: Alpha-bungarotoxin (Bungarus multicinctus) (UniProt P60615); experiment: alpha-bungarotoxin binders on microarray, profiling panel, artefact control for SMM control protein annotation, biochemical, small-molecule microarray, Alexa647 label, 635/667 nm fluorescence (AID 1117); conditions: alpha-BTX-A647 binding fluorescence, higher = more signal
# Alpha-bungarotoxin (Bungarus multicinctus), sequence (P60615 whole entry, looked up): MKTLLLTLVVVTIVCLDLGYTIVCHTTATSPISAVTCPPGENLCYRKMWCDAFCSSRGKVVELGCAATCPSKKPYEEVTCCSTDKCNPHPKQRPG
# Dickkopf-related protein 1 (Homo sapiens), sequence (O94907 whole entry, looked up): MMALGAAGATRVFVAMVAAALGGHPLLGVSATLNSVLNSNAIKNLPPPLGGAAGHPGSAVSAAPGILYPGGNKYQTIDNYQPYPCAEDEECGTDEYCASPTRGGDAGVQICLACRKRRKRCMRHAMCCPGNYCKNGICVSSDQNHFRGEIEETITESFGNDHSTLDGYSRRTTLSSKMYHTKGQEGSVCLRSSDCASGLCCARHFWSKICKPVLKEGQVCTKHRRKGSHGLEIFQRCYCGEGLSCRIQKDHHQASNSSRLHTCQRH
# Fibroblast growth factor 10 (Homo sapiens), sequence (O15520 whole entry, looked up): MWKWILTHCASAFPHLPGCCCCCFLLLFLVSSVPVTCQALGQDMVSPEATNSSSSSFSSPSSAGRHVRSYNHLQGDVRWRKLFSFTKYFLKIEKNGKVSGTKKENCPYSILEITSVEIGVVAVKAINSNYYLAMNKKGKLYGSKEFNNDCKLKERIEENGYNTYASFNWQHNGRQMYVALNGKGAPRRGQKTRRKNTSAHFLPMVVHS
# Epidermal growth factor receptor (Homo sapiens), sequence (P00533 whole entry, looked up): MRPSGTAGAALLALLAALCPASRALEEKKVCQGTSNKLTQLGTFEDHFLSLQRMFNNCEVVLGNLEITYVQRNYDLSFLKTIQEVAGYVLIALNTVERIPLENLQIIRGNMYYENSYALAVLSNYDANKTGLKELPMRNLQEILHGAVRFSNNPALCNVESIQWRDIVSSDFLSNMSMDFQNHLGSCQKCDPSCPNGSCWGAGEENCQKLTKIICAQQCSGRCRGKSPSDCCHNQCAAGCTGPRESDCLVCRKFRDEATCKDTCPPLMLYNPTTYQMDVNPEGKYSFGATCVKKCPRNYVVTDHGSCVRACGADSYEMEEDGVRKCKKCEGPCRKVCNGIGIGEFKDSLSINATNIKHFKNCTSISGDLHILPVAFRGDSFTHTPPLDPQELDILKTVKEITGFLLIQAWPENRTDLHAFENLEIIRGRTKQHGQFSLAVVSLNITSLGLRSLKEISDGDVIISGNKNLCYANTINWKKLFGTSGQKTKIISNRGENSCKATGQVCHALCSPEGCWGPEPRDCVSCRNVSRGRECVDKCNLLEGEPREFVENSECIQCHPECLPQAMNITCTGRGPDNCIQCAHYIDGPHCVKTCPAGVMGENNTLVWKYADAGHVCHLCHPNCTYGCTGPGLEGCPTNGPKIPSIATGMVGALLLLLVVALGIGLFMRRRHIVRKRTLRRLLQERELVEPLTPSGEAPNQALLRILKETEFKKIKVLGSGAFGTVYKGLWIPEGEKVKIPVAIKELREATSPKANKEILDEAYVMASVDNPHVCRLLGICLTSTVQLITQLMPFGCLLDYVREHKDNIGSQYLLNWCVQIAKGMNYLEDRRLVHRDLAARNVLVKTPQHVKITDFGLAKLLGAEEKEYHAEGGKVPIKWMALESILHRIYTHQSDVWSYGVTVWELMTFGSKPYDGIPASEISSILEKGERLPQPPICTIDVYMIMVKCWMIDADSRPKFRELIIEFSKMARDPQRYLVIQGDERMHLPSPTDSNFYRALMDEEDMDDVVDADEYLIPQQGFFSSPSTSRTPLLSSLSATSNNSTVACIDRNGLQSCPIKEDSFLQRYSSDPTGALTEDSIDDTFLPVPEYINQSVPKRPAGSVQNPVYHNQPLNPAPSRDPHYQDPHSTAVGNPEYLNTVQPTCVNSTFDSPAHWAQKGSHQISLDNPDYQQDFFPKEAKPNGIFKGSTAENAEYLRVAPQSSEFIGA
# Torsin-1A-interacting protein 1 (Homo sapiens), sequence (Q5JTV8 whole entry, looked up): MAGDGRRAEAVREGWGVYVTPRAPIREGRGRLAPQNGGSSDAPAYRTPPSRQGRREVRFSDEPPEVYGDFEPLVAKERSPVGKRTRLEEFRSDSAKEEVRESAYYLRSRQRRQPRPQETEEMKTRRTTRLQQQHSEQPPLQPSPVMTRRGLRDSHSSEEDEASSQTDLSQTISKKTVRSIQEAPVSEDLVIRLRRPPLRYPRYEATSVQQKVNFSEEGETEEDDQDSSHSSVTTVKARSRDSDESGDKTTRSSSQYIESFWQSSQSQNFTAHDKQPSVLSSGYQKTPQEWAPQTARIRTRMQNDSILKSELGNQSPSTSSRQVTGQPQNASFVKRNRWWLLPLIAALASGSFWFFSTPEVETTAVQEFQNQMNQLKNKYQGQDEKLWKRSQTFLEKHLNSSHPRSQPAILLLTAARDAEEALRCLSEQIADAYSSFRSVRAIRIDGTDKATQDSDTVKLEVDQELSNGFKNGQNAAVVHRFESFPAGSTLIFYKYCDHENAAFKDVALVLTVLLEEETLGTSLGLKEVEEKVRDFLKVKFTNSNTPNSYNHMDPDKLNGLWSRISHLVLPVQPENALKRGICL
# Follistatin-related protein 3 (Homo sapiens), sequence (O95633 whole entry, looked up): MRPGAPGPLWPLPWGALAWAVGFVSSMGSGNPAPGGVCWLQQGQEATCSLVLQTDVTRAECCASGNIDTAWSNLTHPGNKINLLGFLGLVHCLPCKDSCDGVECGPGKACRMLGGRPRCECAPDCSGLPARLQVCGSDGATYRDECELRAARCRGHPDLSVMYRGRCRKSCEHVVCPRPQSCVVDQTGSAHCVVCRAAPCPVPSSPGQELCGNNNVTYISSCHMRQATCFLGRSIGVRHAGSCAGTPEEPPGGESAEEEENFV
# Left-right determination factor 2 (Homo sapiens), sequence (O00292 whole entry, looked up): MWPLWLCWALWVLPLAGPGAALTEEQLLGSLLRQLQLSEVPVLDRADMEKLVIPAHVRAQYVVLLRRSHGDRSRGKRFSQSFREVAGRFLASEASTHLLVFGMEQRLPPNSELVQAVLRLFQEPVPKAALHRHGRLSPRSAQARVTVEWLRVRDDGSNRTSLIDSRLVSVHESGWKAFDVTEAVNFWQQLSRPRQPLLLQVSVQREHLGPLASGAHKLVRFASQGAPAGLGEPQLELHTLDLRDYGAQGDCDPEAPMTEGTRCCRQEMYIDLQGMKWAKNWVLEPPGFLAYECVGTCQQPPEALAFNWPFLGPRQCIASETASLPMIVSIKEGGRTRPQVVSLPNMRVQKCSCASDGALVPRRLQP
Structure (SMILES),composite z-score [1],composite z-score [2],composite z-score [3],z-score [4],composite z-score [5],composite z-score [6],composite z-score [7],composite z-score [8],composite z-score [9],composite z-score [10],composite z-score [11],z-score [12],composite z-score [13],composite z-score [14],composite z-score [15],composite z-score [16],composite z-score [17],composite z-score [18],composite z-score [19],composite z-score [20]
C=C(CCCC)C(=O)CC[C@H](OC(=O)c1ccccc1-c1ccccc1C(=O)O)c1ccccc1OCCO,0.855,-0.475,-0.336,2.02 (inactive),0.271,-0.218,-0.226,-0.279,0.145,1.28,0.166,-2.31,-0.171,-0.378,-0.814,-0.0944,0.318,0.397,0.442,0.26
CN(C)C(=O)[C@]1(CCS(=O)(=O)c2ccccc2)N=C(c2ccc(OCCCO)cc2)O[C@@H]1c1ccccc1,1.45,0.483,0.515,-0.621 (inactive),1.48,1.26,-0.0269,0.552,-0.323,0.82,1.44,-2.25,0.389,1.72,0.513,-0.034,0.582,-0.565,1,0.915
C=CCNC(=O)[C@@H]1[C@H]2C(=O)O[C@H](c3ccccc3)[C@H](c3ccccc3)N2[C@H](c2ccc(O)cc2)[C@@]12C(=O)Nc1ccc(C#CCC(C(=O)OC)C(=O)OC)cc12,0.445,0.0989,0.181,0.246 (inactive),0.242,0.958,-0.0617,0.544,0.317,0.595,1.31,-2.11,-0.0742,-0.0406,0.0221,-0.147,-0.2,0.187,0.411,0.388
